# Measurements published in PubChem BioAssay AID1347418 (Sanford-Burnham Center for Chemical Genomics, 2020).
# Values joined by “and” are separate entries in the source; they are usually repeats but may differ in a detail not shown here. Identical values can stand only once. Hit rate of the full screen: of about 1,300 compounds, about 750 (58%) were called active. The list shows a part of the results. More than one record can exist for a structure, and the calls need not agree.
# Target: Sulfhydryl oxidase 1 (Homo sapiens) (UniProt O00391)
# Test: inhibition of human sulfhydryl oxidase QSOX1 – biochemical, ROS-Glo H2O2 luminescence, HTS, primary screen (AID 1347418)
# Conditions: recombinant QSOX1, ROS-Glo H2O2 luminescence, at 12.5 µM, stronger effect = higher value; active = any value above zero unless noted
# Sequence of Sulfhydryl oxidase 1 (Homo sapiens) (O00391 whole entry, looked up): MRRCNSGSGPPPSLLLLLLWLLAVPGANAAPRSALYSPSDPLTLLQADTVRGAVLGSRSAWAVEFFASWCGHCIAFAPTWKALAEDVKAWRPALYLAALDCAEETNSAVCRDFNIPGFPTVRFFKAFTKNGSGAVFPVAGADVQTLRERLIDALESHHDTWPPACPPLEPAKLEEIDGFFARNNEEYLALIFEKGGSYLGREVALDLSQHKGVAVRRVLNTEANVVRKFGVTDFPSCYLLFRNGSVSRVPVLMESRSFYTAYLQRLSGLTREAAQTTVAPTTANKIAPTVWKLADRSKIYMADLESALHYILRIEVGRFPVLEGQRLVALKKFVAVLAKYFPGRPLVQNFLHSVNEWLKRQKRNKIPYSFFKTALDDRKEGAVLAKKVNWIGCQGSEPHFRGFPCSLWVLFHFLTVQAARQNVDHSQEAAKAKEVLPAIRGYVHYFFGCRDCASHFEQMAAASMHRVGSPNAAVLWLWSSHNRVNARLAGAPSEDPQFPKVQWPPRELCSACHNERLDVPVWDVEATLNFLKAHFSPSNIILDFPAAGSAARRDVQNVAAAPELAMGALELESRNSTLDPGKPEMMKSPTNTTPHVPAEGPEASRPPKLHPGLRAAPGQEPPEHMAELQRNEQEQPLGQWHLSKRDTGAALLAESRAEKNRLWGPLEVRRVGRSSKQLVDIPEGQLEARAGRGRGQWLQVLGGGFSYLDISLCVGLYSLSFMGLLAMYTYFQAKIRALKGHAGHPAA
row,SMILES,inhibition
1,CC(=O)NCCc1c[nH]c2ccccc12,12.2% [setting not given] (active)
2,NNC(=O)c1ccc(O)cc1,-1% (inactive)
3,CCOC(=O)c1ncn2c1[C@@H]1CCCN1C(=O)c1cc(OC)ccc1-2,3.1% (active)
4,COc1ccc2c(c1)C13CCCCC1C(C2)N(C)CC3 (stereo unspecified),-2.3% [setting not given] (inactive)
5,C[C@]12N[C@H](Cc3ccccc31)c1ccccc12,2.8% [setting not given] (active)
6,CC(C)Oc1cccnc1N(C)C1CCN(Cc2ccccc2)CC1,8.9% (active)
7,O=C(Cc1ccc(Cl)c(Cl)c1)N1CCCCC1CN1CCCC1 (stereo unspecified),-1.7% (inactive)
8,CN1C2CCC1CC(OC(=O)c1cc(Cl)cc(Cl)c1)C2 (stereo unspecified),-0.7% (inactive)
9,CCCN(CCC)C1Cc2cc(OC)c(OC)cc2C1,-0.2% (inactive)
10,Cc1ccc(S(=O)(=O)N[C@@H](CCCCN)C(=O)CCl)cc1,2.5% (active)
11,CC1=NN=C(c2ccc(N)cc2)c2cc3c(cc2C1)OCO3,10.6% (active)
12,N[C@@H](CCl)C(=O)O,-3.4% (inactive)
13,NC(C(=O)O)c1cc(=O)[nH]o1 (stereo unspecified),-2.4% (inactive)
14,COc1ccc(C(=O)N2CCCC2=O)cc1,-3% [setting not given] (inactive)
15,CC(C)NP(=O)(NC(C)C)OP(=O)(NC(C)C)NC(C)C,10.1% (active)
16,COc1ccc2[nH]c3c(c2c1)CCNC3,0.8% (active)
17,CCC1(C2=NCCN2)Cc2ccccc2O1 (stereo unspecified),-2.6% (inactive)
18,CCS(=O)(=O)Nc1cccc(C(=C2CCCCC2)c2cnc[nH]2)c1,1.9% (active)
19,NN=C(N)N,6.4% (active) and -1.5% (inactive)
20,CC[C@@]1(O)C(=O)OCc2c1cc1n(c2=O)Cc2cc3ccccc3nc2-1,6.2% [setting not given] (active)
21,Cc1sc2ccccc2c1CC1=NCCN1,-3.3% (inactive)

row,SMILES,inhibition
1,CC1(C(=O)O)C2CCC(O2)C1(C)C(=O)O (stereo unspecified),-3.3% (inactive)
2,O=C(O)[C@@H]1CCN1,9.3% (active)
3,CC(C)(C)c1cc(C=C(C#N)C#N)cc(C(C)(C)C)c1O,27.7% (active)
4,CCN(CCCl)Cc1ccccc1Br,1.5% (active)
5,NC(N)=NOCCC(N)C(=O)O (stereo unspecified),-1% (inactive)
6,CC(=O)[C@H]1CCC2C3CC[C@H]4C[C@H](O)CC[C@]4(C)C3CC[C@@]21C (stereo partly specified),-2.4% [setting not given] (inactive)
7,Cn1cnc(CCN)c1,-4.6% (inactive)
8,NCC(CP(=O)(O)O)c1ccc(Cl)cc1 (stereo unspecified),0.1% (active)
9,NC(N)=NOCC[C@H](N)C(=O)O,4% [setting not given] (active)
10,NCCc1c[nH]c2ccc(O)cc12,23.8% (active)
11,CP(=O)(O)C1=CCNCC1,0.8% (active)
12,CN(C(=O)Cc1ccc(Cl)c(Cl)c1)C(CN1CCCC1)c1cccc(OCC(=O)O)c1 (stereo unspecified),1.2% (active)
13,COc1ccc(OC)c(C(O)C(C)N)c1 (stereo unspecified),-1.4% [setting not given] (inactive)
14,O=C(O)Cc1cnc[nH]1,4.8% (active)
15,CN1C2CCC1CC(OC(c1ccccc1)c1ccccc1N)C2 (stereo unspecified),1.1% (active)
16,COc1ccc(C(CN(C)C)C2(O)CCCCC2)cc1 (stereo unspecified),-1.3% (inactive)
17,C=CCN1CCC23c4c5ccc(O)c4O[C@H]2C(=O)CC[C@@]3(O)C1C5 (stereo partly specified),3.2% [setting not given] (active)
18,CC(=O)OCC1=C(C(=O)O)N2C(=O)[C@@H](NC(=O)CCC[C@@H](N)C(=O)O)[C@H]2SC1,-4.2% (inactive)
19,CCCN(CCC)CCc1c[nH]c2ccc(C(N)=O)cc12,-6.3% [setting not given] (inactive)
20,COc1ccccc1N1CCNCC1,-0.9% [setting not given] (inactive)
21,NCC(O)c1cc(O)c(O)cc1F (stereo unspecified),12.3% (active)

row,SMILES,inhibition
1,Cc1cccc(C)c1NC(=O)CN1CCCC1=O,3% [setting not given] (active)
2,C[Se]C[C@H](N)C(=O)O,3.9% (active)
3,CN(N=O)c1ccc(O)c(O)c1,5.2% (active)
4,CC(C)(O)[C@@H]1[C@H]2OC(=O)[C@@H]1[C@]1(O)C[C@H]3O[C@]34C(=O)O[C@H]2[C@]14C (tested in a mixture with another compound),-1.5% (inactive)
5,C=CCN1CC[C@]23c4c5ccc(O)c4O[C@@H]2/C(=N/N=C2\CC[C@@]4(O)C6Cc7ccc(O)c8c7[C@@]4(CCN6CC=C)[C@@H]2O8)CC[C@@]3(O)C1C5,1.8% (active)
6,CN(N=O)c1cc(O)ccc1O,4.1% (active)
7,Cc1[nH]c2ccc(O)cc2c1CCN,16.3% [setting not given] (active)
8,NC(=NCCC[C@H](N)C(=O)O)N[N+](=O)[O-],-2.6% (inactive)
9,CCCCC/C=C\C/C=C\C/C=C\C/C=C\CCCC(=O)NCC(=O)O,2.2% (active)
10,O=C(O)CCCc1ccc(N(CCCl)CCCl)cc1,4.4% [setting not given] (active)
11,CC(=O)[C@H]1CC[C@H]2[C@@H]3CC[C@H]4C[C@](C)(O)CC[C@]4(C)[C@H]3CC[C@]12C,0.1% [setting not given] (active)
12,NC(=O)c1ccc(OCC(O)CN2CC=C(c3ccc(F)cc3)CC2)cc1 (stereo unspecified),0.4% (active)
13,NCCc1ccc(S(=O)(=O)F)cc1,5.8% (active)
14,C[C@H](N)CN1CCc2ccc(Br)cc21,35.7% (active)
15,NC(CP(=O)(O)O)C(=O)O (stereo unspecified),2.8% (active)
16,CCCN(CCC)C1CCc2cccc(O)c2C1 (stereo unspecified),-7.7% (inactive)
17,O=[N+]([O-])/C=C/c1ccc2c(c1)OCO2,-5.8% (inactive)
18,Nc1ccc(CCN2CCN(c3cccc(C(F)(F)F)c3)CC2)cc1,2.2% (active)
19,O=S1(=O)N(CCN2CC=C(c3c[nH]c4cc(F)ccc34)CC2)c2cccc3c2N1CCC3,4.2% (active)
